We go through eight sequences from article PMC11006913.

What all share (test): PBM; 200 nM protein, PBS
Common to all, as to settings: dsDNA, one strand shown

Assay [1] addresses SHOX (Homo sapiens, UniProt O15266 103-189).
Assay [2] concerns the target CRX (Homo sapiens, UniProt O43186 26-111).
For assay [3], the target named is CRX (Homo sapiens, UniProt O43186 26-111, E42D).
Assay [4] addresses HOXD13 (Homo sapiens, UniProt P35453 263-343, T313R).
For assay [5], the target named is SHOX (Homo sapiens, UniProt O15266 103-189, R173C).
SHOX (Homo sapiens, UniProt O15266 103-189, R173C), sequence (O15266 103-189 R173C): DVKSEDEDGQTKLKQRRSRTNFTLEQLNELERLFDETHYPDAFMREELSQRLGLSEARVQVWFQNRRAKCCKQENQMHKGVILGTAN
For assay [6], the target named is HOXD13 (Homo sapiens, UniProt P35453 263-343).
HOXD13 (Homo sapiens, UniProt P35453 263-343), sequence (P35453 263-343): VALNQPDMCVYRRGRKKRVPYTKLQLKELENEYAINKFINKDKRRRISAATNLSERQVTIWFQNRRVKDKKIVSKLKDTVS
Assay [7] has as its target HOXD13 (Homo sapiens, UniProt P35453 263-343, T313A).
For assay [8], the target named is CRX (Homo sapiens, UniProt O43186 26-111, R41L).
CRX (Homo sapiens, UniProt O43186 26-111, R41L), sequence (O43186 26-111 R41L): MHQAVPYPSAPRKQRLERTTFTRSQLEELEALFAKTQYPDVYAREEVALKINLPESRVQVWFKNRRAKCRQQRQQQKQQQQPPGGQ
In assay [9] the target is T1, SIX6 (Homo sapiens, UniProt O95475 114-200, L167I).
T1 sequence: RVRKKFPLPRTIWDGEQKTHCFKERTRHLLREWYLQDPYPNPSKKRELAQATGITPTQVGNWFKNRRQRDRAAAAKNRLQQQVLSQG

For assay [10], the target named is T2, SIX6 (Homo sapiens, UniProt O95475 114-200, L143V).
T2 sequence: T1 sequence with L30V, I54L

The target in assay [11] is T3, SIX6 (Homo sapiens, UniProt O95475 114-200, H141N).
T3 sequence: T1 sequence with H28N, I54L

The target in assay [12] is T4, SIX6 (Homo sapiens, UniProt O95475 114-200, T165P).
T4 sequence: T1 sequence with T52P, I54L

In assay [13] the target is T5, SIX6 (Homo sapiens, UniProt O95475 114-200, L167M).
T5 sequence: T1 sequence with I54M

The target in assay [14] is T6, SIX6 (Homo sapiens, UniProt O95475 114-200, L143M).
T6 sequence: T1 sequence with L30M, I54L

For assay [15], the target named is T7, SIX6 (Homo sapiens, UniProt O95475 114-200, L143I).
T7 sequence: T1 sequence with L30I, I54L

The target of assay [16] is T8, SIX6 (Homo sapiens, UniProt O95475 114-200, T165G).
T8 sequence: T1 sequence with T52G, I54L

Assay [17] concerns the target T9, SIX6 (Homo sapiens, UniProt O95475 114-200, T139Q).
T9 sequence: T1 sequence with T26Q, I54L

Assay [18] concerns the target T10, SIX6 (Homo sapiens, UniProt O95475 114-200, T165A).
T10 sequence: T1 sequence with T52A, I54L

In assay [19] the target is T11, SIX6 (Homo sapiens, UniProt O95475 114-200, L167V).
T11 sequence: T1 sequence with I54V

In assay [20] the target is T12, SIX6 (Homo sapiens, UniProt O95475 114-200).
T12 sequence: T1 sequence with I54L

For assay [21], the target named is T13, SIX6 (Homo sapiens, UniProt O95475 114-200, T165I).
T13 sequence: T1 sequence with T52I, I54L

For assay [22], the target named is T14, VENTX (Homo sapiens, UniProt O95231 78-163, R121Q).
T14 sequence: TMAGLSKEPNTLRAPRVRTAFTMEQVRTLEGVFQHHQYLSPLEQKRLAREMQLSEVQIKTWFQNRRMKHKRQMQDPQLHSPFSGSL

The target of assay [23] is HOXB9 (Homo sapiens, UniProt P17482 171-250, T197M).
HOXB9 (Homo sapiens, UniProt P17482 171-250, T197M), sequence (P17482 171-250 T197M): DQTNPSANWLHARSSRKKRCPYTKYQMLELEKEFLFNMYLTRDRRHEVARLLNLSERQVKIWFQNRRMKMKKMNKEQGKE
The target in assay [24] is T15, VENTX (Homo sapiens, UniProt O95231 78-163).
T15 sequence: T14 sequence with Q44R

Assay [25] concerns the target T16, VENTX (Homo sapiens, UniProt O95231 78-163, Y115F).
T16 sequence: T14 sequence with Y38F, Q44R

Assay [26] addresses HOXB9 (Homo sapiens, UniProt P17482 171-250).
The target of assay [27] is PROP1 (Homo sapiens, UniProt O75360 56-141).
PROP1 (Homo sapiens, UniProt O75360 56-141), sequence (O75360 56-141): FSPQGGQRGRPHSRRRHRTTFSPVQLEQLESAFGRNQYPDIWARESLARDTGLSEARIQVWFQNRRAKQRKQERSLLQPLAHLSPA
Assay [28] addresses PROP1 (Homo sapiens, UniProt O75360 56-141, R99H).
The target in assay [29] is HOXB9 (Homo sapiens, UniProt P17482 171-250, R186Q).
HOXB9 (Homo sapiens, UniProt P17482 171-250, R186Q), sequence (P17482 171-250 R186Q): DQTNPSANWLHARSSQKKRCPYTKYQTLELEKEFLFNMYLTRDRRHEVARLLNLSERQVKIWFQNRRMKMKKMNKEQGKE
Assay [30] concerns the target PROP1 (Homo sapiens, UniProt O75360 56-141, F88S).
For assay [31], the target named is HOXC9 (Homo sapiens, UniProt P31274 178-260, K195R).
HOXC9 (Homo sapiens, UniProt P31274 178-260, K195R), sequence (P31274 178-260 K195R): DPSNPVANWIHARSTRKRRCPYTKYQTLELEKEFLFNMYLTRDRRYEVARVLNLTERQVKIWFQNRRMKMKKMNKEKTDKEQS
The target in assay [32] is HOXC9 (Homo sapiens, UniProt P31274 178-260).
HOXC9 (Homo sapiens, UniProt P31274 178-260), sequence (P31274 178-260): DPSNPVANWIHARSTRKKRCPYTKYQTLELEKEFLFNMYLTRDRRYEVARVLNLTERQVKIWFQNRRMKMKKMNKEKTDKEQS
For assay [33], the target named is HOXC9 (Homo sapiens, UniProt P31274 178-260, R193K).
HOXC9 (Homo sapiens, UniProt P31274 178-260, R193K), sequence (P31274 178-260 R193K): as the sequence (P31274 178-260) above, with R16K counted along it
In assay [34] the target is HOXC9 (Homo sapiens, UniProt P31274 178-260, R222W).
HOXC9 (Homo sapiens, UniProt P31274 178-260, R222W), sequence (P31274 178-260 R222W): as the sequence (P31274 178-260) above, with R45W counted along it
The target of assay [35] is HOXC10 (Homo sapiens, UniProt Q9NYD6 254-340).
HOXC10 (Homo sapiens, UniProt Q9NYD6 254-340), sequence (Q9NYD6 254-340): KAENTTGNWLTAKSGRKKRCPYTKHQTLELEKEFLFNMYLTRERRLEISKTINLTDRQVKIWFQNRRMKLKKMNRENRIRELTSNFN
The target of assay [36] is HOXC10 (Homo sapiens, UniProt Q9NYD6 254-340, K271E).
HOXC10 (Homo sapiens, UniProt Q9NYD6 254-340, K271E), sequence (Q9NYD6 254-340 K271E): as the sequence (Q9NYD6 254-340) above, with K18E counted along it
The target of another assay is PITX2 (Homo sapiens, UniProt Q99697 72-157).

Residue numbers refer to the chain shown, from its start.

SHOX (Homo sapiens, UniProt O15266 103-189), sequence (O15266 103-189): as the sequence (O15266 103-189 R173C) above, with C71R counted along it
CRX (Homo sapiens, UniProt O43186 26-111), sequence (O43186 26-111): as the sequence (O43186 26-111 R41L) above, with L16R counted along it
CRX (Homo sapiens, UniProt O43186 26-111, E42D), sequence (O43186 26-111 E42D): as the sequence (O43186 26-111 R41L) above, with L16R, E17D counted along it
HOXB9 (Homo sapiens, UniProt P17482 171-250), sequence (P17482 171-250): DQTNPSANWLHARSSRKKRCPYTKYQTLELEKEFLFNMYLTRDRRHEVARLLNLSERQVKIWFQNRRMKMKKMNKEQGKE
HOXD13 (Homo sapiens, UniProt P35453 263-343, T313R), sequence (P35453 263-343 T313R): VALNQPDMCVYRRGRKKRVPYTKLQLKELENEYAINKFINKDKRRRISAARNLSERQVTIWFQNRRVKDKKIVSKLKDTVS
HOXD13 (Homo sapiens, UniProt P35453 263-343, T313A), sequence (P35453 263-343 T313A): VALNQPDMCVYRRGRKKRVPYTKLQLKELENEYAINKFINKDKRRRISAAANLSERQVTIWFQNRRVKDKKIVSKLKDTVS
PROP1 (Homo sapiens, UniProt O75360 56-141, F88S), sequence (O75360 56-141 F88S): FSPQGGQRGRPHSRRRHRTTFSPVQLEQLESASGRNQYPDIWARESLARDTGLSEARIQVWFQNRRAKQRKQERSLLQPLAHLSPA
PROP1 (Homo sapiens, UniProt O75360 56-141, R99H), sequence (O75360 56-141 R99H): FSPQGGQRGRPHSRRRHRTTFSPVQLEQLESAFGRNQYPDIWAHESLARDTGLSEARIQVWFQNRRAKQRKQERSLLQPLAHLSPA

As for GGCGGGCA, the binding signal in the assay with SHOX [1] is 7.13 upbm affinity estimate (log intensity, higher = more binding, comparable within an allelic series); in the assay with CRX [2], 8.31 upbm affinity estimate (log intensity, higher = more binding, comparable within an allelic series); with CRX [3], 8.21 upbm affinity estimate (log intensity, higher = more binding, comparable within an allelic series); with HOXD13 [4], 9.46 upbm affinity estimate (log intensity, higher = more binding, comparable within an allelic series); with SHOX [5], 7.15 upbm affinity estimate (log intensity, higher = more binding, comparable within an allelic series); with HOXD13 [6], 9.45 upbm affinity estimate (log intensity, higher = more binding, comparable within an allelic series). Besides, the binding signal in the assay with HOXD13 [7] is 9.59 upbm affinity estimate (log intensity, higher = more binding, comparable within an allelic series); with CRX [8], 8.39 upbm affinity estimate (log intensity, higher = more binding, comparable within an allelic series).

Turning to CCGGCCAC, the binding signal is 7.3 upbm affinity estimate (log intensity, higher = more binding, comparable within an allelic series) in the assay with SHOX [1]; 8.84 upbm affinity estimate (log intensity, higher = more binding, comparable within an allelic series) in the assay with SIX6 [9]; 8.77 upbm affinity estimate (log intensity, higher = more binding, comparable within an allelic series) with SIX6 [10]; 8.85 upbm affinity estimate (log intensity, higher = more binding, comparable within an allelic series) with SIX6 [11]; 8.87 upbm affinity estimate (log intensity, higher = more binding, comparable within an allelic series) with SIX6 [12]; 8.86 upbm affinity estimate (log intensity, higher = more binding, comparable within an allelic series) with SIX6 [13]. For the same sequence, the binding signal was 8.73 upbm affinity estimate (log intensity, higher = more binding, comparable within an allelic series) in the assay with SIX6 [14]; 8.81 upbm affinity estimate (log intensity, higher = more binding, comparable within an allelic series) with SIX6 [15]; 8.89 upbm affinity estimate (log intensity, higher = more binding, comparable within an allelic series) with SIX6 [16]; 8.81 upbm affinity estimate (log intensity, higher = more binding, comparable within an allelic series) in the assay with SIX6 [17]; 8.81 upbm affinity estimate (log intensity, higher = more binding, comparable within an allelic series) in the assay with SIX6 [18]; 7.14 upbm affinity estimate (log intensity, higher = more binding, comparable within an allelic series) with SHOX [5]. The binding signal in the assay with SIX6 [19] is 8.82 upbm affinity estimate (log intensity, higher = more binding, comparable within an allelic series); in the assay with SIX6 [20], 8.74 upbm affinity estimate (log intensity, higher = more binding, comparable within an allelic series); with SIX6 [21] it was 8.83 upbm affinity estimate (log intensity, higher = more binding, comparable within an allelic series).

Consider GGGCCGAA, for which the binding signal with SHOX [1] is 7.23 upbm affinity estimate (log intensity, higher = more binding, comparable within an allelic series); with SIX6 [9], 8.79 upbm affinity estimate (log intensity, higher = more binding, comparable within an allelic series); in the assay with SIX6 [10], 8.79 upbm affinity estimate (log intensity, higher = more binding, comparable within an allelic series); with SIX6 [11] it was 8.73 upbm affinity estimate (log intensity, higher = more binding, comparable within an allelic series); in the assay with SIX6 [12], 8.89 upbm affinity estimate (log intensity, higher = more binding, comparable within an allelic series); with SIX6 [13], 8.8 upbm affinity estimate (log intensity, higher = more binding, comparable within an allelic series). The binding signal with SIX6 [14] is 8.64 upbm affinity estimate (log intensity, higher = more binding, comparable within an allelic series); with SIX6 [15], 8.74 upbm affinity estimate (log intensity, higher = more binding, comparable within an allelic series); in the assay with SIX6 [16], 8.79 upbm affinity estimate (log intensity, higher = more binding, comparable within an allelic series); in the assay with SIX6 [17], 8.8 upbm affinity estimate (log intensity, higher = more binding, comparable within an allelic series); in the assay with SIX6 [18], 8.73 upbm affinity estimate (log intensity, higher = more binding, comparable within an allelic series); with SHOX [5], 7.18 upbm affinity estimate (log intensity, higher = more binding, comparable within an allelic series). For the same sequence, the binding signal is 8.77 upbm affinity estimate (log intensity, higher = more binding, comparable within an allelic series) with SIX6 [19]; 8.68 upbm affinity estimate (log intensity, higher = more binding, comparable within an allelic series) with SIX6 [20]; 8.82 upbm affinity estimate (log intensity, higher = more binding, comparable within an allelic series) with SIX6 [21].

For the sequence CCGCATCC, the binding signal with SHOX [1] was 7.26 upbm affinity estimate (log intensity, higher = more binding, comparable within an allelic series); with VENTX [22], 8.27 upbm affinity estimate (log intensity, higher = more binding, comparable within an allelic series); with HOXB9 [23], 8.5 upbm affinity estimate (log intensity, higher = more binding, comparable within an allelic series); with VENTX [24], 8.44 upbm affinity estimate (log intensity, higher = more binding, comparable within an allelic series); with VENTX [25], 8.27 upbm affinity estimate (log intensity, higher = more binding, comparable within an allelic series); in the assay with HOXB9 [26] it was 8.49 upbm affinity estimate (log intensity, higher = more binding, comparable within an allelic series). The binding signal is 7.23 upbm affinity estimate (log intensity, higher = more binding, comparable within an allelic series) with SHOX [5]; 6.85 upbm affinity estimate (log intensity, higher = more binding, comparable within an allelic series) with PROP1 [27]; 6.89 upbm affinity estimate (log intensity, higher = more binding, comparable within an allelic series) in the assay with PROP1 [28]; 8.51 upbm affinity estimate (log intensity, higher = more binding, comparable within an allelic series) with HOXB9 [29]; 6.67 upbm affinity estimate (log intensity, higher = more binding, comparable within an allelic series) with PROP1 [30].

As to CATTTTCC, in the assay with SHOX [1], the binding signal is 8.3 upbm affinity estimate (log intensity, higher = more binding, comparable within an allelic series).

With CGTGAGAG, the binding signal with SHOX [1] is 7.22 upbm affinity estimate (log intensity, higher = more binding, comparable within an allelic series); with VENTX [22], 8.23 upbm affinity estimate (log intensity, higher = more binding, comparable within an allelic series); with HOXC9 [31], 9.74 upbm affinity estimate (log intensity, higher = more binding, comparable within an allelic series); in the assay with VENTX [24], 8.19 upbm affinity estimate (log intensity, higher = more binding, comparable within an allelic series); with VENTX [25], 8.23 upbm affinity estimate (log intensity, higher = more binding, comparable within an allelic series); with HOXC9 [32], 9.82 upbm affinity estimate (log intensity, higher = more binding, comparable within an allelic series). In addition, the binding signal with SHOX [5] was 7.25 upbm affinity estimate (log intensity, higher = more binding, comparable within an allelic series); with HOXC9 [33], 9.77 upbm affinity estimate (log intensity, higher = more binding, comparable within an allelic series); with HOXC9 [34], 9.81 upbm affinity estimate (log intensity, higher = more binding, comparable within an allelic series).

Turning to CGCTGACC, the binding signal is 7.27 upbm affinity estimate (log intensity, higher = more binding, comparable within an allelic series) with SHOX [1]; 8.61 upbm affinity estimate (log intensity, higher = more binding, comparable within an allelic series) in the assay with HOXB9 [23]; 10.1 upbm affinity estimate (log intensity, higher = more binding, comparable within an allelic series) in the assay with HOXC10 [35]; 8.64 upbm affinity estimate (log intensity, higher = more binding, comparable within an allelic series) with HOXB9 [26]; 7.24 upbm affinity estimate (log intensity, higher = more binding, comparable within an allelic series) with SHOX [5]; 10.1 upbm affinity estimate (log intensity, higher = more binding, comparable within an allelic series) in the assay with HOXC10 [36]. Further, the binding signal in the assay with HOXB9 [29] is 8.66 upbm affinity estimate (log intensity, higher = more binding, comparable within an allelic series).

Regarding CGGATTAG, the binding signal was 8.9 upbm affinity estimate (log intensity, higher = more binding, comparable within an allelic series) in the assay with SHOX [1]; 13.6 upbm affinity estimate (log intensity, higher = more binding, comparable within an allelic series) in the assay with CRX [2]; 13.7 upbm affinity estimate (log intensity, higher = more binding, comparable within an allelic series) with CRX [3]; 13.2 upbm affinity estimate (log intensity, higher = more binding, comparable within an allelic series) with PITX2; 13.4 upbm affinity estimate (log intensity, higher = more binding, comparable within an allelic series) with CRX [8].
